Our source for the Potency values is PubChem BioAssay (NCATS).

SMILES strings stand for the structures. Inconclusive results are not listed. The source made the active and inactive calls. The call rests on the fitted dose curve; in most records, active means well fitted cell-killing curve with a large enough effect; inconclusive means small, poorly fitted or top-dose-only effect, or effect the other way; inactive means no such curve, though single readings can be large or run the other way.
Potency means the concentration at half of the fitted maximal effect.

This test is described as follows: Quantitative High-Throughput drug screen in 47 multiple myeloma cell lines against the NCATS MIPE library collection: MMM1_PLB cell viability assay (AID 1918976). Further: nearly all actives have a fitted effect of over 35% in size. To be noted: MMM1 myeloma cells viability, CellTiter-Glo, 48 h; series mostly up to 45.8 µM. The source says:
PI: Beverly A. Mock Ph.D.
Laboratory of Cancer Biology and Genetics,
Center for Cancer Research, National Cancer Institute,
National Institute of Health, Bethesda, Maryland
Drug resistance and disease progression are common in multiple myeloma (MM) patients, underscoring the need for new therapeutic combinations. […] We hypothesized that effective combinations would reduce MYC expression and enhance p16 activity. […] These preclinical data identify potentially useful drug combinations for evaluation in drug-resistant MM and reveal potential mechanisms of combined drug sensitivity.
Described herein is the primary MIPE qHTS used to cherrypick compounds. Validated compounds were then further tested for potential synergistic activiy.
[1] Peat TJ, Gaikwad SM, Dubois W, Gyabaah-Kessie N, Zhang S, Gorjifard S, Phyo Z, Andres M, Hughitt VK, Simpson RM, Miller MA, Girvin AT, Taylor A, Williams D, D'Antonio N, Zhang Y, Rajagopalan A, Flietner E, Wilson K, Zhang X, Shinn P, Klumpp-Thomas C, McKnight C, Itkin Z, Chen L, Kazandijian D, Zhang J, Michalowski AM, Simmons JK, Keats J, Thomas CJ, Mock BA. Drug combinations identified by high-throughput screening promote cell cycle transition and upregulate Smad pathways in myeloma. Cancer Lett. 2023 Aug 1;568:216284. doi: 10.1016/j.canlet.2023.216284. Epub 2023 Jun 24. PMID: 37356470; PMCID: PMC10408729.
SEQUENCE No. (e.g., 1, 2, 3, etc.); […] (e.g., Cells, Incubation, Reagent, etc.); VALUE and DESCRIPTION.
1; Cells; 5 uL; white, solid bottom 1536-well Greiner assay plate.
2; Compounds; 23 nL; Kalypsis pin tool (Wako USA) equipped with a 1536-well pin head to transfer to the assay plates.
3; Incubation; 48 hours; 37C incubation.
4; Reagent;5uL; CellTiter Glo (Promega).
5; Detector; 425V; Luminescence; Viewlux PerkinElmer.
NOTES (numbers refer to Sequence numbers above)
1. The cell-based screening methods employed in this study were like those previously published. Briefly, the corresponding myeloma cell lines were screened in 1,536-well plates with 500 cells, 5-uL per well for inhibition of cell viability (assessed by measuring ATP levels with CellTiterGlo).
2. NCATS MIPE 4.0 library of approved and investigational drugs were added using the Kalypsis pin tool. Wells treated with DMSO only for 100% viability and media only for 0% viability were used as controls.
3. The assay plates were covered and incubated for 48 hours in a 37C, 5% CO2 incubator with controlled humidity.
4. After 48 hours, CellTilter-GloTM luminescent substrate mix (Promega) reagent was added to the assay plate and plates we incubated for 5 min at room temperature.
5. Signal was measured as median relative luminescence units on a ViewLux (PerkinElmer) multiplate reader.
[1] Heske CM, Davis MI, Baumgart JT, Wilson K, Gormally MV, Chen L, Zhang X, Ceribelli M, Duveau DY, Guha R, Ferrer M, Arnaldez FI, Ji J, Tran HL, Zhang Y, Mendoza A, Helman LJ, Thomas CJ. Matrix Screen Identifies Synergistic Combination of PARP Inhibitors and Nicotinamide Phosphoribosyltransferase (NAMPT) Inhibitors in Ewing Sarcoma. Clin Cancer Res. 2017 Dec 1;23(23):7301-7311. doi: 10.1158/1078-0432.CCR-17-1121. Epub 2017 Sep 12. PMID: 28899971; PMCID: PMC6636827.
For `Cn1c2cc(S(C)=O)sc2c2cnn(Cc3cccc(N)c3)c(=O)c21` (stereo not given), the Potency is 3.32 µM (active).
Next, `CC(C)c1ccccc1Cc1cc(C(=O)Nc2ccc(S(=O)(=O)c3ccccc3C(C)(C)C)cc2)c(O)c(O)c1O`: 18.7 µM (active); `C=CCn1c(=O)c2cnc(Nc3ccc(N4CCN(C)CC4)cc3)nc2n1-c1cccc(C(C)(C)O)n1`: “inactive”.
Take `CC(C)c1cc(-c2n[nH]c(=O)n2-c2ccc3c(ccn3C)c2)c(O)cc1O`: the Potency is 0.0743 µM (active).
Next, `Cc1nc2ccc(CN(C)c3ccc(C(=O)N[C@@H](CCC(=O)O)C(=O)O)s3)cc2c(=O)[nH]1`: 5.9 µM (active).
In the case of `COCCOc1ccc2c(c1)ncn2-c1ccc2cccc(N3CCC(N)CC3)c2n1`, the Potency was 23.5 µM (active).
The same measure for `Cc1cccc(C=NNc2cc(N3CCOCC3)nc(OCCc3ccccn3)n2)c1`: 16.6 µM (active); for `Cn1cncc1[C@@](N)(c1ccc(Cl)cc1)c1ccc2c(c1)c(-c1cccc(Cl)c1)cc(=O)n2C`: 14.8 µM (active).
Next, `CN(c1ncccc1CNc1nc(Nc2ccc3c(c2)CC(=O)N3)ncc1C(F)(F)F)S(C)(=O)=O`: 7.43 µM (active); `CN[C@H]1CCc2cc(OC)c(OC)c(OC)c2-c2ccc(OC)c(=O)cc21`: 0.0105 µM (active).
The same measure for `CC(C)Nc1cc(C(F)(F)F)cc2nc(NC(=O)c3cccnc3)nn12`: 1.87 µM (active); for `COc1c(OCCCN2CCOCC2)ccc2c3n(c(=NC(=O)c4cnc(N)nc4)nc12)CCN3`: 0.0512 µM (active); for `COc1cc2ncn(-c3cc(OCc4ccccc4C(F)(F)F)c(C(N)=O)s3)c2cc1OC`: 20.9 µM (active).
Take `CNC(=O)c1cc(Oc2ccc(NC(=O)Nc3cc(C(C)(C)C)nn3-c3ccc4ncccc4c3)c(F)c2)ccn1`: the Potency was 14.8 µM (active).
The same measure for `COc1cccc(-c2ccc(NC(=O)C3=C(C(=O)O)CCC3)c(F)c2)c1`: 20.9 µM (active); for `CC(=O)Nc1nc(C)c(-c2ccc(Cl)c(S(=O)(=O)NCCO)c2)s1`: 5.9 µM (active); for `Cn1cc(-c2[nH]c3cc(NC(=O)[C@H](N)C4CCCCC4)cc4c3c2C=NNC4=O)cn1`: 1.32 µM (active).
The same measure for `COC(=O)C1=C(C)NC(C)=C(C(=O)OCCN2CCN(C(c3ccccc3)c3ccccc3)CC2)C1c1cccc([N+](=O)[O-])c1` (stereo not given): “inactive”.
Next, `CCN1CCN(CC(=O)Nc2ccc(-c3cccc4c(=O)cc(N5CCOCC5)oc34)c3sc4ccccc4c23)CC1`: 2.35 µM (active); `O=C(O)c1ccc2cc(-c3ccc(O)c(C45CC6CC(CC(C6)C4)C5)c3)ccc2c1`: 18.7 µM (active); `O=c1[nH]nc(Sc2ncc([N+](=O)[O-])s2)n1-c1ccc2c(c1)OCCO2`: 2.96 µM (active).
Turning to `CC(C)c1nn(-c2c(Cl)cccc2Cl)c2nc(Cc3ccc(OCCO)cc3)[nH]c(=O)c12`, the Potency was 0.148 µM (active).
The same measure for `Cn1cc(-c2ccncc2)c(-c2ccc(OCc3ccc4ccccc4n3)cc2)n1`: 2.96 µM (active).
In the case of `CC1(C)O[C@@H]2C[C@@H]3[C@H]4C[C@@H](F)C5=CC(=O)C=C[C@]5(C)[C@@]4(F)[C@@H](O)C[C@]3(C)[C@]2(C(=O)CO)O1`, the Potency was 0.0105 µM (active).
The same measure for `c1ccc2c(CCNc3ccc(Nc4ccncc4)cc3)c[nH]c2c1`: 13.2 µM (active).
Turning to `CC(C)=CCCC(C)=CCCC(C)=CCSc1ccccc1C(=O)O`, the Potency was 1.32 µM (active).
Next, `Cc1c(CN2CCN(S(C)(=O)=O)CC2)sc2c(N3CCOCC3)nc(-c3cnc(N)nc3)nc12`: 0.0235 µM (active); `CCCCOc1c(C(=O)c2c(F)cc(C)cc2F)cnc2n[nH]cc12`: 5.26 µM (active).
Take `Cc1cc(Nc2ncnc3ccc(-c4ccc(CNCCS(C)(=O)=O)o4)cc23)ccc1Oc1ccn2ncnc2c1`: the Potency is 3.32 µM (active).
With `CC(=O)SC[C@@H](C)C(=O)N1CCC[C@H]1C(=O)N[C@@H](Cc1ccccc1)C(=O)O`, the Potency is 1.87 µM (active).
Next, `COc1cc(-c2nn(C3CCC(N4CCN(C(C)=O)CC4)CC3)c3ncnc(N)c23)ccc1NC(=O)c1cc2ccccc2n1C` (stereo not given): 16.6 µM (active); `CC(C)c1noc(N2CCC(COc3ccc(-c4ccc(S(C)(=O)=O)cc4)nc3)CC2)n1`: 9.35 µM (active).
The same measure for `COc1ccc(C(=O)CC2(O)C(=O)Nc3c(Cl)ccc(Cl)c32)cc1` (stereo not given): 14.8 µM (active); for `Nc1ncnc2c1c(-c1cccc(OCc3ccccc3)c1)cn2C1CC(CN2CCCC2)C1` (stereo not given): 1.05 µM (active).
Consider `c1cc(-c2cnn3cc(-c4ccc(OCCN5CCCCC5)cc4)cnc23)ccn1`, for which the Potency was 16.6 µM (active).
The same measure for `COc1cc2c(cc1-c1c(C)noc1C)ncc1[nH]c(=O)n([C@H](C)c3ccccn3)c12`: 7.43 µM (active).
Next, `Cc1cnc(Nc2ccc(F)cc2Cl)nc1-c1c[nH]c(C(=O)N[C@H](CO)c2cccc(Cl)c2)c1`: 16.6 µM (active); `CN(C)CCCN=c1c2ccccc2n(C)c2[nH]c(=O)n(C)c(=O)c12`: 16.6 µM (active).
The same measure for `Nc1nc(Nc2ccc(S(N)(=O)=O)cc2)nn1C(=O)c1c(F)cccc1F`: 10.5 µM (active).
With `CN1CCN(c2ccc3nc(-c4c(N)c5c(F)cccc5[nH]c4=O)[nH]c3c2)CC1`, the Potency is 20.9 µM (active).
